# Reference: the supplement of paper PMC6555819
# Tests used:
# Experiment in all cases: PBM binding z-score (relative to random genomic background probes); higher = stronger binding; sequences stand for … in GC…GCGATTGACAGCGTAGAATGAAGG
# [1] = system: FXR:RXRa (NR concentration 270 nM, RXRa partner concentration 90 nM)
# Method in brief: (§1)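 Each nuclear receptor dimer, without ligand, was incubated for 1 h on custom Agilent 4×180K protein-binding microarrays. Binding was detected with antibodies against each partner (one per run), and scanned fluorescence was regression-normalized. The binding z-scores are referenced to random human genomic background probes.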
# [2] = system: LXRa:RXRa (NR concentration 270 nM, RXRa partner concentration 90 nM)
# Method in brief: as §1
# [3] = system: LXRa homodimer (NR concentration 270 nM)
# Method in brief: as §1
# [4] = system: LXRb:RXRa (NR concentration 270 nM, RXRa partner concentration 90 nM)
# Method in brief: as §1
# [5] = system: LXRb homodimer (NR concentration 270 nM)
# Method in brief: as §1
# [6] = system: PPARa:RXRa (NR concentration 270 nM, RXRa partner concentration 90 nM)
# Method in brief: as §1
# [7] = system: PPARg:RXRa (NR concentration 180 nM, RXRa partner concentration 90 nM)
# Method in brief: as §1
# [8] = system: PPARg:RXRa 270nM:90nM, anti-RXR (NR concentration 270 nM, RXRa partner concentration 90 nM)
# Method in brief: as §1
# [9] = system: PPARg:RXRa 30nM:10nM, anti-RXR (NR concentration 30 nM, RXRa partner concentration 10 nM)
# Method in brief: as §1
# [10] = system: PPARg:RXRa 90nM:30nM, anti-RXR (NR concentration 90 nM, RXRa partner concentration 30 nM)
# Method in brief: as §1
# [11] = system: PPARg:RXRa DBDmut IVT, anti-RXR (DBD mutation: RXRa K156A/R161A, NR concentration 270 nM, RXRa partner concentration 90 nM)
# Method in brief: as §1
# [12] = system: PPARg:RXRa IVT, anti-PPARg (NR concentration 270 nM, RXRa partner concentration 90 nM)
# Method in brief: as §1
# [13] = system: PPARg DBDmut:RXRa IVT, anti-PPARg (DBD mutation: PPARg1 K132A/R137A, NR concentration 270 nM, RXRa partner concentration 90 nM)
# Method in brief: as §1
# [14] = system: PPARg DBDmut IVT, anti-PPARg (DBD mutation: PPARg1 K132A/R137A, NR concentration 270 nM)
# Method in brief: as §1
# [15] = system: PPARg homodimer (NR concentration 180 nM)
# Method in brief: as §1
# [16] = system: PXR:RXRa (NR concentration 270 nM, RXRa partner concentration 90 nM)
# Method in brief: as §1
# [17] = system: PXR homodimer (NR concentration 270 nM)
# Method in brief: as §1
# [18] = system: RARa:RXR (NR concentration 270 nM, RXRa partner concentration 90 nM)
# Method in brief: as §1
# [19] = system: RARa homodimer (NR concentration 270 nM)
# Method in brief: as §1
# [20] = system: RARb:RXRa (NR concentration 270 nM, RXRa partner concentration 90 nM)
# Method in brief: as §1
Sequence,PBM binding z-score [1],PBM binding z-score [2],PBM binding z-score [3],PBM binding z-score [4],PBM binding z-score [5],PBM binding z-score [6],PBM binding z-score [7],PBM binding z-score [8],PBM binding z-score [9],PBM binding z-score [10],PBM binding z-score [11],PBM binding z-score [12],PBM binding z-score [13],PBM binding z-score [14],PBM binding z-score [15],PBM binding z-score [16],PBM binding z-score [17],PBM binding z-score [18],PBM binding z-score [19],PBM binding z-score [20]
CCTACTGGGCGACGAAAGGTCATTGATTCAGTGA,3.21,3.92,4.32,3.94,-0.175,4.31,2.37,3.74,1.35,2.73,1.64,2.57,-0.823,-0.515,1.98,4.56,0.841,4.47,0.351,3.75
TAGCCTAGGTCATAGGGCCAGTATAGTACGCATC,4.13,3.13,0.208,2.09,-0.248,3.7,3.32,3.46,1.43,2.75,1.41,2.83,0.326,-0.841,1.14,1.45,-0.088,2.37,-0.213,3.75
ATCGAACGGTCGACGAGGTGAGTATACACCGTTT,-0.18,-0.425,-0.327,-0.336,-0.463,-0.0739,0.937,-0.158,-0.0439,-0.375,-0.724,0.667,0.31,0.651,-0.218,-0.192,-0.411,-0.0707,-0.605,0.92
CAGCCTAGTTCAGGGCCAGTATAGGAGGAACGTT,0.0528,-0.124,-0.0841,-0.218,-0.532,-0.241,-0.041,-0.6,-0.567,-0.509,-0.416,-0.592,-0.87,-0.941,-0.37,-0.0793,0.431,-0.13,-0.131,1.05
CCTGGCAGGCCAGGGTCACTCAAGCATTTCGCTT,2.34,2.07,-0.539,2.18,-1.2,3.35,0.292,1.27,-0.621,0.206,-0.558,0.531,-1.01,-1.58,0.712,3.01,-0.393,3.1,-0.89,2.91
CCTACTGGGCCAAAGGACATTGATTCCAATGCTC,-0.0323,-0.0828,-0.295,-0.127,-0.465,2.62,5.82,6.75,5.26,7.73,4.14,4.09,-0.131,-0.115,0.47,-0.488,-0.554,-0.324,-0.235,0.93
ATCGAAAAGTCGAAGGTGAGTATACCCACCCGAA,0.0437,-0.18,-0.293,-0.264,-0.243,0.35,0.704,0.332,0.126,0.251,-0.679,0.2,0.0254,0.527,0.0253,-0.258,-0.0858,0.357,0.291,0.417
TTACCGAGGTGAAAGGTCGTTGATGCACGCCTTG,3.99,3.64,0.332,3.53,-0.52,5.85,9.29,8.26,7.84,9.2,3.24,5.19,0.609,0.681,2.03,4.58,0.0493,6.71,-0.0852,3.11
CCTTACGGGTCCCTGACAGGTTATAGCATTTGGA,-0.274,-0.086,0.128,-0.0575,-0.647,0.0699,0.112,-0.345,-0.32,-0.402,-0.486,-0.544,-1.04,-1.23,0.149,-0.106,-0.274,-0.0622,0.466,0.205
CAAACTAGGTCAAGAGGTCAAACTCCGCTTCCCG,7.36,6.74,6.8,5.98,2.74,6.77,10.1,8.55,7.7,9.09,8.21,8.74,4.72,2.13,6.57,6.37,4.12,8.15,2.88,5.41
CCTACTGGGCCATGAAAGGTCATTGATTCAGTGA,3.25,4.74,4.74,3.86,0.00492,4.16,2.9,4.17,1.44,3.24,4.45,4.58,0.322,0.328,3.71,5.2,1.71,5.37,1.41,3.62
CCTACTGGGCCAAAGGCCATTGATTCCAATGCTC,-0.204,-0.344,-0.23,-0.115,-0.699,3.51,7.53,7.54,6.63,7.44,3.67,4.27,-1.16,-0.289,0.544,-0.131,-0.371,0.0662,-0.609,0.924
TCTAGTTGGTCATGGAGGTCACACACGACGGGTA,3.61,3.7,3.33,3.3,1.23,3.9,3.39,3.95,3.27,3.52,2.58,3.96,1.39,1.01,3.56,4.8,2.15,4.97,2.88,3.77
